# KB-V1 cytotox – qHTS assay for MDR1-selective chemotherapeutics: Primary screen using the drug-selected MDR subline cells KB-V1. KB-V1 MDR cells viability, CellTiter-Glo, 72 h. Potency, µM (doses to about 46.1 µM), actives largely listed as cytotoxic. 400,000 tested, 3.4% active. AID 1347076, 2019; further: on the % scale 0 is the no-effect control and ±100 the full control effect; nearly all actives have a fitted effect of over 60% in size
#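 KB-V1, DMEM (no phenol red) + 10% FBS; cpd pin-transferred, titration series; 72 h, 37 degrees C; CellTiter-Glo, luminescence. Data normalized, curve-fit.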
# S2 tox – Viability Counterscreen for Primary qHTS for Inhibitors of ATXN expression. S2 cells (HEK-293 line with an ATXN2-luciferase reporter) viability, CellTiter-Fluor protease fluorescence, 24 h. Potency, µM (doses to about 56.7 µM), hits mostly cytotoxic. 400,000 tested, 0.49% active; further: nearly all actives have a fitted effect of over 40% in size
# KB-3-1 tox – qHTS assay for MDR1-selective chemotherapeutics: Primary screen using the parental adenocarcinoma cell KB-3-1 | KB-3-1 viability, CellTiter-Glo ATP luminescence, 72 h | Potency, µM (doses to about 46.1 µM), usual class: cytotoxic | 400,000 tested, 1.4% active | AID 1347075, 2019; further: on the % scale 0 is the no-effect control and ±100 the full control effect; nearly all actives have a fitted effect of over 60% in size
#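 Cells are dispensed, compounds pinned in, plates held at 37 °C for 72 h, then CellTiter-Glo is added and luminescence read after 10 minutes. Cell line: parental KB-3-1 in phenol-red-free DMEM, 10% FBS.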
# HT1080 IDH1KD tx – qHTS for induction of synthetic lethality in tumor cells producing 2HG: qHTS for the HT-1080-IDH1KD cell line | HT-1080 IDH1 knockdown viability, ATP luminescence, 48 h | Potency, µM (top dose mostly 46.1 µM), inactives show top-dose activity, negative = toxicity, hits mostly cytotoxic | 360,000 tested, 2% active | AID 686971, 2013;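 further: 0% = DMSO wells and -100% = cell-free medium wells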
#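 In this qHTS, HT-1080 cells depleted of IDH1 are exposed for 48 h at 37 °C to compound titrations. Toxicity is scored from CellTiter-Glo luminescence, with DMSO as full viability and medium alone as none.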
# ATXN2 expr inh – Primary qHTS for Inhibitors of ATXN expression | Potency, µM (titrated, usually from 57 µM), for inactives: top-dose activity change, negative = inhibition, usual class: inhibitors | AID 1745845, 2022 | HEK-293 ATXN2-luciferase reporter, luminescence, 24 h | 360,000 tested, 0.72% active; further: on the % scale 0 is the no-effect control and ±100 the full control effect; nearly all actives have a fitted effect of over 55% in size
#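 qHTS (up to 57 uM final) was run with 24 h compound exposure of reporter cells at 37 °C. Each well was multiplexed: SteadyGlo luminescence measured ATXN2-luciferase expression after a fluorogenic Gly-Phe-AFC viability readout (25 uM final).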
# HT1080-NT tox – qHTS for induction of synthetic lethality in tumor cells producing 2HG: qHTS for the HT-1080-NT fibrosarcoma cell line; HT-1080-NT fibrosarcoma viability, CellTiter-Glo ATP luminescence, 48 h; Potency, µM (titrated, usually from 46.1 µM), without a hit: top-dose activity, negative = less viability, hits mostly cytotoxic; 360,000 tested, 1.6% active; AID 686970, 2013;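 further: NT is the 2HG producing partner of a matched IDH1 knockdown line; 0% = DMSO-treated cells and -100% = media-only wells without cells; nearly all actives have a fitted effect of over 55% in size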
#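 HT-1080-NT; 750 cells/well; 5% FBS RPMI; 48 h compound, 37 degrees C; CellTiter-Glo luminescence; curve fitting and curve-class assignment.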
# Active calls of the source: *; i = inactive; ? = inconclusive; . = no result given; ! = not active in a repeat; [ ] = dose if it differs, or a comment. Only some compounds are listed: those with a hit (about 6.2% of all), similar ones and a draw of the others. The call rests on the fitted dose curve; in most records, active means well fitted curve in the direction sought with a large enough effect; inconclusive means small, poorly fitted or top-dose-only effect, or another doubt; inactive means no such curve, though single readings can be large; an effect the other way counts as inactive or inconclusive. Potency means the concentration at half of the fitted maximal effect.
SMILES,KB-V1 cytotox,S2 tox,KB-3-1 tox,HT1080 IDH1KD tx,ATXN2 expr inh,HT1080-NT tox
CCCCCCCSc1cc(OC)c(CCNC)cc1OC,18.4µM*,?,?,-11.1%[9.24 µM],?,23.1µM*
CCCCc1nc2ccccc2c(=O)n1-c1cccc(OC)c1,i,?,i,.,-13.2%,.
CCOP(=O)(OCC)C(Nc1cccc(C(F)(F)F)c1)c1ccc(C)cc1 (stereo not given),?,i,?,?,-25.5%,?
CSC(=Nc1ccccc1)c1c(O)n(C)c(=O)n(C)c1=O,i,i,i,?,6.7%,?
COc1ccc(-n2cnc3cc(C(=O)N4CCC5(CC4)OCCO5)ccc32)cc1,?,i,14.6µM*,16.4µM*,.,?
CC/C(=C(\c1ccc(O)cc1)c1ccc(OCCN(C)C)cc1)c1ccccc1,?,.,i,18.4µM*,?,16.4µM*
COc1ccc(-n2nnnc2C(c2ccccc2)N2CCC3(CC2)C(=O)NCN3c2ccccc2)cc1 (stereo not given),i,?,?,?,-37.7%,?
C[C@]12CCC3C(CC[C@@H]4CC(=O)CC[C@]34C)C1CC[C@@H]2O (stereo not given in full),?,i,i,1.5%,-12.4%,0.9%
Cn1c(O)c(C(=Nc2ccccc2)SCc2ccccc2Cl)c(=O)n(C)c1=O,?,?,18.4µM*,13µM*,-22.2%,?
Cc1ccc(NC(=O)CN2C(=O)CN=C(c3ccccc3)c3ccccc32)c(C)c1,i,i,i,.,-0.6%,.
N#Cc1nn(-c2c(Cl)cc(C(F)(F)F)cc2Cl)c(N)c1S(=O)C(F)(F)F (stereo not given),.,i,.,.,-19.5%,.
O=Cc1cn(Cc2cccc([N+](=O)[O-])c2)c2ccccc12,?,?,?,-3.8%,0.447µM*,-15.7%
CCOC(=O)[C@]12Cc3c(cc(OC)c(OC)c3OC)[C@H]1N(C(C)C)C(=O)c1ccccc12,8.2µM*,?,13µM*,6.51µM*,?,?
O=Cc1cn(Cc2ccccc2F)c2ccccc12,i,i,i,-17.0%,?,-6.4%
C1=NCCc2c1[nH]c1ccccc21,16.4µM*,i,?,16.4µM*,?,?
Cc1ccc2nc(-c3ccc(CN4CCC(n5c(=O)[nH]c6ccccc65)CC4)cc3)c(-c3ccccc3)nc2c1,?,?,?,?,-24.9%,?
O=c1[nH]c(=O)n(CCc2ccccc2)c(O)c1C=NCCN1CCNCC1,i,i,i,1.4%,5.1%,-0.1%
CCCOP(=O)(c1ccc(N(C)C)cc1)C(O)c1ccc(Cl)cc1Cl (stereo not given),?,i,i,?,-23.7%,-1.5%
CC(C)(C)C1CCc2onc(C(=O)O)c2C1 (stereo not given),i,?,i,0.7%,0.0%,4.3%
COc1ccccc1NC(=O)Cn1c(=O)n(-c2cccc(Cl)c2)c(=O)c2sc3ccccc3c21,i,i,i,.,-2.3%,.
CCN(CC)c1ccc(/C=C/[N+](=O)[O-])cc1,?,i,?,16.4µM*,1.5%[11.3 µM],?
COc1ccc(C(=O)Nc2ccccc2-c2nnn(CC(=O)Nc3ccc4c(c3)OCCO4)n2)cc1,?,?,i,2.2%,-2.9%,-0.8%
COc1cccc(N2CCN(C(=O)C3CCCN(S(=O)(=O)c4ccc5c(c4)oc(=O)n5C)C3)CC2)c1 (stereo not given),i,i,11.6µM*!,-5.1%,-13.7%,12.2%
Cc1ccc(N2CCN(C(=O)c3cn(CC4CCCCC4)nn3)C(C)C2)cc1 (stereo not given),?,i,i,?,5.6%,?

# Assay outcomes deposited in PubChem by National Center for Advancing Translational Sciences (NCATS).
